# KB-V1 MDR tox: kills drug-selected multidrug resistant KB-V1 cells | AID 1347076 | Potency, µM (highest dose often 46.1 µM), actives largely listed as cytotoxic | hit rate 3.4% among 400,000 | KB-V1 MDR cells viability, CellTiter-Glo, 72 h; note: nearly all actives have a fitted effect of over 60% in size
#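 Compound-treated KB-V1 multidrug-resistant cells, 72 h, 37 degrees C; viability by CellTiter-Glo. Fitted qHTS curves give the values.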
# HT1080-NT tox: kills 2HG-producing HT-1080-NT fibrosarcoma cells. Potency, µM (doses to about 46.1 µM), without a hit: top-dose activity, negative = less viability, hits mostly cytotoxic. AID 686970. HT-1080-NT fibrosarcoma viability, CellTiter-Glo ATP luminescence, 48 h. hit rate 1.6% among 360,000;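 note: NT is the 2HG producing partner of a matched IDH1 knockdown line; 0% = DMSO-treated cells and -100% = media-only wells without cells; nearly all actives have a fitted effect of over 55% in size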
#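 A 48-hour cytotoxicity screen used HT-1080-NT cells plated 2 hours before compound delivery. ATP-based CellTiter-Glo luminescence measured viability, normalized to DMSO and no-cell controls.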
# HT1080 IDH1KD tx: kills HT-1080 cells with IDH1 knockdown; hit rate 2% among 360,000; AID 686971; HT-1080 IDH1 knockdown viability, ATP luminescence, 48 h; Potency, µM (highest dose often 46.1 µM), inactives show top-dose activity, negative = toxicity, most hits filed as cytotoxic;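 note: 0% = DMSO wells and -100% = cell-free medium wells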
#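 Luminescent ATP read-out (CellTiter-Glo, 10 min at room temperature) after 48 h compound exposure at 37 °C gave viability of IDH1-knockdown HT-1080 cells. Activity was normalised to DMSO and cell-free wells, then fitted as concentration-response curves.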
# DT40 TDP1 no CPT: qHTS for Inhibitors of human tyrosyl-DNA phosphodiesterase 1 (TDP1): qHTS in cells in absence of CPT; DT40 Tdp1-/- hTDP1 cells, no CPT, ATP luminescence, 48 h; hit rate 15% among 420,000; Potency, µM (top dose mostly 46.2 µM), for inactives: top-dose activity change, negative = growth inhibition, actives largely listed as inhibitors; note: nearly all actives have a fitted effect of over 55% in size
#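 Luminescent ATP content (CellTiter-Glo) served as the growth readout. Knockout chicken DT40 cells expressing human TDP1 were exposed to compounds without camptothecin for a minimum 48 hr at 37 °C.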
# TDP1 cell CPT: growth inhibition of DT40 Tdp1-/-;hTDP1 cells with camptothecin (screen for TDP1 inhibitors); chicken DT40 Tdp1-/-;hTDP1 cells + 20 nM CPT, ATP luminescence, 48 h; Potency, µM (highest dose often 46.2 µM), for inactives: at the top dose activity change, negative = growth inhibition, most hits filed as inhibitors; hit rate 12% among 420,000; note: nearly all actives have a fitted effect of over 55% in size
#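 Chicken DT40 Tdp1-/- cells complemented with human TDP1, 400 cells/well, exposed to compounds plus 20 nM camptothecin for at least 48 h at 37 C; viability read as ATP content by CellTiter-Glo luminescence.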
# KB-3-1 tox: KB-3-1 parental cell cytotoxicity. Potency, µM (doses to about 46.1 µM), most hits filed as cytotoxic. KB-3-1 viability, CellTiter-Glo ATP luminescence, 72 h. hit rate 1.4% among 400,000; note: nearly all actives have a fitted effect of over 60% in size
#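 Parental KB-3-1 adenocarcinoma cells in phenol-red-free DMEM with 10% FBS were pin-treated with compounds at several concentrations, incubated 72 h at 37 °C, and viability read by CellTiter-Glo luminescence; concentration-effect curves were fitted after normalization.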
# Active calls of the source: *; i = inactive; u = inconclusive; x = no result given; [ ] = another dose, or the depositor's remark. Most compounds without a hit are left out; they make up all but 19% or so of the library. Calls come from the whole dose curve; as a rule, active = well fitted curve in the direction sought with a large enough effect; inconclusive = small, poorly fitted or top-dose-only effect, or another doubt; inactive = no such curve, though single readings can be large; an effect the other way counts as inactive or inconclusive. Unless noted, % is set by controls: 0 for no effect and ±100 for the full control effect; potency is the fitted concentration of half-maximal effect.
SMILES,KB-V1 MDR tox,HT1080-NT tox,HT1080 IDH1KD tx,DT40 TDP1 no CPT,TDP1 cell CPT,KB-3-1 tox
O=C(CSc1nnc(CNc2ccc(Cl)cc2)o1)Nc1nc2c(s1)CCCC2,u,-17%,-26%,u,15µM*,i
COC(=O)CNc1c(-c2ccccn2)nc2ccc(Br)cn12,5.2µM*,18%,8%,-23%,6%,i
O=C(c1ccc(Cl)cc1)N1CCCCC(Cl)C1=O (configuration not stated),i,12%,9%,-6%,3%,i
O=C(N[C@H]1C/C=C\C[C@H](CC(=O)N(CCO)Cc2ccccc2)C(=O)NC[C@H](c2ccccc2)OC1=O)OCC1c2ccccc2-c2ccccc21,i,4%,4%,6.5µM*,6.5µM*,i
COc1ccc(C(=O)c2ccc(Br)cc2)cc1,i,13%,4%,-17%,-4%,u
C=CCNc1nc2cc(-c3ccccc3OC)sc2c(=O)n1C,i,-1%,6%,u,u,i
O=C1C(=Nc2cccc(Cl)c2)CC(c2ccc(Cl)cc2)N1c1cccc(Cl)c1 (configuration not stated),i,11%,8%,u,-30%,i
CCCCn1c(=NC(=O)c2ccco2)c(C(=O)OCC)cc2c(=O)n3cccc(C)c3nc21,i,-2%,0%,13µM*,u,i
COc1ccccc1CN1CCOc2ccc(CN3CCC(Oc4cccnc4)CC3)cc2C1,x,x,x,u,-2%[9.04 µM],x
COc1ccc(-c2ccc(CN3C(C(C)C)C(=O)N(Cc4cn(CCC5OCCO5)nn4)CCS3(=O)=O)cc2)cc1 (configuration not stated),u,-15%,-26%,8.2µM*,9.2µM*,i
COc1ccc(-c2n[nH]c3c2cnc2cc(OC)c(OC)cc23)cc1,i,x,x,-22%,-14%,i
O=C(N/N=C/c1cccc([N+](=O)[O-])c1)c1cccc(Br)c1,i,-19%,-15%,-16%,u,i
[O-][N+]1=c2ccc(Nc3ccccc3)cc2=NC12CCCCC2,u,u,16µM*,4.1µM*,3.7µM*,u
COc1ccc(-n2cnnc2SCC(=O)Nc2cc(C(C)(C)C)nn2-c2ccccc2)cc1,i,13%,-1%,-7%,3%,i
O=C(NCCCN1CCN(c2cccc(Cl)c2)CC1)C1CCC(=O)N1Cc1ccccc1Cl (configuration not stated),u,-26%,u,u,16µM*,u
Cc1cccc(N2C(=O)N3[C@H]4c5ccccc5OC[C@@H]4[C@@H](c4ccccc4)[C@@]3(C)C2=O)c1,i,0%,1%,u,-23%,i
CC(C)OC(=O)c1cccnc1N1CCN(c2cccc(Cl)c2)CC1,i,-1%,4%,16µM*,u,i
Cc1nn(CC#N)c(=O)n1-c1cccc(F)c1,i,-3%,1%,-19%,3%,i
COc1ccc(-n2nnnc2C(CCSC)N2CCN(C/C=C/c3ccccc3)CC2)cc1 (configuration not stated),u,u,u,u,u,i
COc1cccc(C(=O)N2CCC[C@H]2C(=O)N2CCC[C@H]2C(=O)NCc2ccccn2)c1,i,22%,6%,4%,6%,i
CC(=O)NS(=O)(=O)c1ccc(NC(=O)c2cccc3ccccc23)cc1,i,1%,13%,-23%,-25%,i
COc1ccc(NC(=O)CN(C)CC(=O)N2CCCCCC2)cc1,u,-1%,-2%,-6%,-1%,i
O=C(Cc1ccc2c(c1)OCCO2)N1CCN(S(=O)(=O)c2ccccc2C(F)(F)F)CC1,21µM*,13%,4%,-27%,-16%,i
O=C(CCCn1c(=O)c2sccc2n(Cc2ccc(F)cc2Cl)c1=O)NCc1ccc2c(c1)OCO2,x,x,x,-30%,-4%,x
CCN1C(=O)/C(=C/c2ccc(C)o2)N(C)C1=S,u,5%,23%,4%,-4%,i
SMILES,KB-V1 MDR tox,HT1080-NT tox,HT1080 IDH1KD tx,DT40 TDP1 no CPT,TDP1 cell CPT,KB-3-1 tox
COc1ccc(-c2coc3c(C(=O)NCc4ccc(OC)c(OC)c4)cccc23)c(C)c1,u,u,4.1µM*,6.5µM*,8.2µM*,i
COc1cc(CC2C(=O)OCC2C(=O)c2ccc3c(c2)OCO3)cc(OC)c1OC (configuration not stated),u,14%,15%,6%,1%,i
CCn1c(=O)cc(SCC(=O)Nc2ccc(Cl)cc2)c2ccccc21,u,-2%,-2%,-17%,20%,i
CCc1cc2c(cc3c(=O)n(CC(=O)N4CCC(C)CC4)nc(CC)n32)s1,x,x,x,u,16µM*,x
CCO[C@H]1OC(C(=O)NCc2nc3ccccc3[nH]2)=C[C@@H](c2ccc(Br)cc2)[C@@H]1CCCO,i,u,-28%,u,u,i
Cc1cc(C)nc(/N=C(\N)Nc2ccc(S(N)(=O)=O)cc2)n1,i,-13%,-1%,u,-30%,i
Cc1ccc(/C=N/NC(=O)c2cc(-c3ccccc3)nc3ccccc23)o1,i,u,u,9.2µM*,18µM*,i
COc1ccc(C(=O)Nc2ccc(S(=O)(=O)N3CCOCC3)cc2)cc1,i,4%,-5%,-21%,-3%,i
CC(NC(=O)c1cccc(S(=O)(=O)N(C)c2ccccc2)c1)c1cccnc1 (configuration not stated),i,2%,-4%,18µM*,18µM*,i
CCOC(=O)CSc1nc(N)c(C#N)c(CC(C)C)c1C#N,i,7%,10%,-13%,2%,u
CCn1c(=O)cc(SCC(=O)NCc2cccc(Cl)c2)c2ccccc21,u,x,x,9.2µM*,u,u
COc1cccc2cc(C(=O)NCc3ccco3)c(=Nc3ccc(C(=O)O)cc3)oc12,u,u,-21%[9.24 µM],16µM*,u,i
CCN(CC)S(=O)(=O)c1cnccc1N1CCN(c2cccc(Cl)c2)CC1,i,-10%,-20%,16µM*,u,10µM*
COc1cc(/C=N/NC(=O)c2cnn3c(C)cc(-c4ccccc4)nc23)ccc1O,i,5%,5%,16µM*,23µM*,i

# Bioassay records from PubChem BioAssay.
